The full list was thinned out, with hits kept by preference.
TbPYK inhibitor – T. brucei pyruvate kinase inhibition; actives 0.12% (n = 410,000); Q57TT1; Potency, µM (highest dose often 76.8 µM), most hits filed as inhibitors; AID 624173; TbPYK enzyme, Kinase-Glo Plus ATP luminescence, 45 min; note: nearly all actives have a fitted effect of over 50% in size
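Activity of T. brucei pyruvate kinase was followed by Kinase-Glo Plus luminescence after the enzyme reacted 45 min at room temperature with 130 uM ADP (final) and substrate. Test compounds were added before ADP at multiple concentrations.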
RE007 growth inh – less growth of the S. pombe RE007 Vpr strain. S. pombe RE007 Vpr strain, BacTiter-Glo ATP luminescence, 24 h. Potency, µM (doses to about 92.2 µM), actives largely listed as inhibitors. actives 0.21% (n = 360,000). AID 651644; active = well fitted falling curve with a large enough effect; inconclusive = small, poorly fitted or top-dose-only effect; inactive = no such curve, though single readings can be large or run the other way; note: nearly all actives have a fitted effect of over 50% in size
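Fission yeast RE007 carrying one integrated HIV-1 vpr copy, seeded at OD 0.01 in PMG+AL medium with 23 nL pinned compound. Grown 24 h at 30 degrees; viability read by BacTiter-Glo luminescence after 5 min.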
Shiga toxin inh – Shiga toxin inhibition | Vero cells, Shiga toxin protein synthesis inhibition reporter | inhibition, % at 38.7 µM | actives 9.2% (n = 290,000) | AID 2315; in the data active = inhibition mostly above about 28%, no sharp cut-off; inactive = mostly below about 43%
LmPK inhibitor – LmPK (Leishmania mexicana) enzyme inhibition | purified LmPK, Kinase-Glo ATP luminescence, 1 h | Potency, µM (top dose mostly 57.5 µM), actives largely listed as inhibitors | actives 0.37% (n = 290,000)
Target sequence (Q27686 whole entry, looked up): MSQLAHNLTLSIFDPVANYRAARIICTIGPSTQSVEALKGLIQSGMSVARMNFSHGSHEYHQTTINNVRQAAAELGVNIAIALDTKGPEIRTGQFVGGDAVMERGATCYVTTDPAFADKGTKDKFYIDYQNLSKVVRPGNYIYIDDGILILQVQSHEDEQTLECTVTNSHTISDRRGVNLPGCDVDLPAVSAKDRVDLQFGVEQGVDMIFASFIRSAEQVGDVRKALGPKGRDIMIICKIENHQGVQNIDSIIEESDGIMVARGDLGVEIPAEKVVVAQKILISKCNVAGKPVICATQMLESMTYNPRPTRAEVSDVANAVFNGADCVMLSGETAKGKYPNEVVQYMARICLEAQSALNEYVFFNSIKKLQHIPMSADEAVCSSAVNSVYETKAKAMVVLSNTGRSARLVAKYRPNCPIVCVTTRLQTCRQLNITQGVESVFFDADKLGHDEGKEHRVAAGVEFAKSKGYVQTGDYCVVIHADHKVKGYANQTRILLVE
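Purified LmPK (0.1 nM) converted ADP (0.1 mM) to ATP with PEP (0.5 mM) in imidazole buffer pH 7.2 with KCl and MgCl2, 1 h at room temperature. ATP was read by Kinase-Glo luminescence; data normalized to uninhibited and no-enzyme controls.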
FBPA Giardia inh – blocks Giardia fructose-bisphosphate aldolase activity. actives 0.71% (n = 290,000). Potency, µM (highest dose often 59.6 µM), actives largely listed as inhibitors. purified Giardia FBPA. A8B2U2. AID 2451; note: nearly all actives have a fitted effect of over 55% in size
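40 nM FBPA preincubated 10 min at RT with compound (up to 57.5 uM final), then substrate plus GAPDH/TPI/NAD/arsenate coupling and diaphorase/resazurin added. Fluorescence read after 20 min at RT, 525/598 nm.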
Cycloheximide cs – counter-screen hit for Shiga toxin inhibitors, cycloheximide | cell reporter, cycloheximide protein synthesis inhibition counterscreen | max response, % | actives 12% (n = 300,000) | AID 2314; in the data active = max response mostly above about 13%, no sharp cut-off; inactive = mostly below about 14%; note: read at 38.3 µM for the half of the compounds with a filed dose
A number is an active result; 0 = inactive; ? = inconclusive; - = no result shown; [ ] = another dose, or the depositor's remark. Unless noted, calls come from the whole dose curve; as a rule, active = well fitted curve in the direction sought with a large enough effect; inconclusive = small, poorly fitted or top-dose-only effect, or another doubt; inactive = no such curve, though single readings can be large; an effect the other way counts as inactive or inconclusive.

SMILES	TbPYK inhibitor	RE007 growth inh	Shiga toxin inh	LmPK inhibitor	FBPA Giardia inh	Cycloheximide cs
CCCc1ccc(OCc2ccc(C(=O)Nc3ccccc3C(=O)OC)o2)cc1	0	-	-	-	-	-
O=c1c2ccccc2cnn1Cc1n[nH]c(=S)n1-c1ccc(Cl)cc1	?	0	52	?	0	72
CCCCN(CC)CCCNC(=O)Nc1sc2nc3n(c(=O)c2c1C)CCC(C)CC3 (configuration not stated)	0	-	-	-	-	-
Cc1ccc(Nc2cccccc2=O)cc1	0	?	0	0	0	15.6
COc1ccc(C2CC(c3ccccc3)Oc3cc(OC)c(OC)c(OC)c32)cc1 (configuration not stated)	-	-	0	-	0	0
COc1ccc(C2CC(O)(c3ccccc3)Oc3c(C)ccc(C)c32)cc1 (configuration not stated)	0	0	0	0	0	0
CCOC(=O)C1=C(C)NC(=O)NC1c1ccc(N2CCC(c3ccccc3)=N2)cc1 (configuration not stated)	0	0	26	0	0	11
CCC(C)C(NC(=O)c1ccccc1NC(=O)c1ccc(OC)cc1)C(=O)NCc1ccco1 (configuration not stated)	0	0	0	0	0	0
Cc1nn(-c2ccc(N3CCCC3)nn2)c(C)c1CCC(=O)Nc1ccc(F)c(Cl)c1	0	-	-	-	-	-
CCSc1nnc(-c2ccc(OC)cc2)o1	0	0	98	0	0	56
CC(=O)c1cccc(NC(=O)c2cc(-c3cccs3)on2)c1	0	0	0	0	0	14
CN(Cc1ccccc1)C(=O)c1cc2c(s1)-c1ccc(Cl)cc1SC2	0	-	-	-	-	-
O=C(Nc1ccc2nc(-c3ccccc3)oc2c1)c1ccco1	0	0	47.1	0	0	29.0
CCN1CCN(CCCOc2ccc(-c3ccccc3)cc2)CC1	0	0	70.4	0	0	37.2
COc1ccc(CNC(=O)CC(c2ccc(OC)c(OC)c2)N2Cc3ccccc3C2=O)cc1 (configuration not stated)	0	-	-	-	-	-
CCN1C(=O)C2(c3ccccc31)c1c(oc3ccccc3c1=O)C(=O)N2CCOC (configuration not stated)	0	-	-	-	-	-
Cc1ccc(N2C(=O)c3ccccc3NC2(C(=O)O)c2ccccc2)cc1Cl (configuration not stated)	0	0	98.7	0	0	65.9
COCCOC(=O)c1c(C)oc2ccc(OS(C)(=O)=O)cc12	0	0	0	0	0	21.0
COc1ccc(C)cc1NC(=O)c1cnc2n(c1=O)CCS2	0	0	0	0	0	10
Cc1ccccc1NCc1ccc([N+](=O)[O-])s1	0	0	0	0	0	14.0
CCC(=O)Nc1cccc(-n2nnnc2SCC(=O)NCc2ccco2)c1	0	0	0	0	0	0
Cc1cc(=O)oc2ccc(OCc3ccccc3)cc12	0	0	0	0	0	0
Oc1ccc(Nc2nc(-c3ccc(Cl)cc3)cs2)cc1	-	-	110.0	-	0	47.1
C=CCCCCCCCCCCCc1ccco1	-	-	-	-	0	-
CCCCCC(=O)Nc1nc2ccccc2[nH]1	0	0	62	0	0	32
SMILES	TbPYK inhibitor	RE007 growth inh	Shiga toxin inh	LmPK inhibitor	FBPA Giardia inh	Cycloheximide cs
COc1cccc(NC(=O)c2cc3cccc(OC)c3o/c2=N\O)c1	-	-	109.4	0	0	81.1
Cc1[nH]n(-c2ccccc2)c(=O)c1/C=C1\C=NN=C1c1ccccc1	0	0	98	0	0	67
Cc1cc(C)cc(NC(=O)CSc2oc(-c3cccs3)nc2S(=O)(=O)c2ccccc2)c1	0	-	-	-	-	-
CCOC(=O)CCN1C(=O)[C@H]2[C@H]3[C@H](O)[C@H](O)C/C(=N/NC(=O)OCc4ccccc4)[C@@H]3CC[C@@H]2C1=O	-	-	-	-	0[12.9 µM]	-
Cc1ccc(SCc2ccc(C(=O)N3CCCC3)cc2)cc1	0	0	96	0	0	39
COc1ccc(CCOC(=O)c2cccc(NC(C)=O)c2)cc1	0	0	52	0	-	36
CCN(CCn1cccn1)Cc1nc(-c2ccc(OC)cc2)no1	0	0	0	0	0	0
Cc1cc(C)c(/C=C/c2onc(C)c2S(=O)(=O)N2CCC(C(=O)NCc3ccco3)CC2)c(C)c1	0	-	-	-	-	-
c1cncc(CNc2ncncc2-c2cccnc2)c1	-	-	-	-	0	-
CCCN(CC(=O)Nc1ccccc1C)C(=O)c1ccc(COc2ccccc2)cc1	0	0	85.1	0	0	30.1
CC1CCCCN1C(=O)CSc1nnc(-c2ccco2)o1 (configuration not stated)	0	0	108.1	0	0	36.8
CCOC(=O)c1cnc2ccc(OCC)cc2c1NCCN1CCOCC1	0	0	0	0	0	0
CCn1cnc2cc([N+](=O)[O-])ccc21	0	0	0	0	0	0

Source: PubChem (National Center for Advancing Translational Sciences (NCATS))
